Screens: PubChem BioAssay, National Center for Advancing Translational Sciences (NCATS)
Hits are enriched below; roughly 21% of the tested compounds scored in any of these assays.
Shiga toxin inh: Shiga toxin inhibition; AID 2315; hit rate 9.2% among 290,000; Vero cells, Shiga toxin protein synthesis inhibition reporter; inhibition, % at 38.7 µM; in the data active = inhibition mostly above about 28%, no sharp cut-off; inactive = mostly below about 43%
Pf growth 48h: inhibits P. falciparum growth in the first generation, 48 h. P. falciparum luciferase growth in erythrocytes, 48 h. Potency, µM (series often up to 28.7 µM), hits mostly inhibitors. hit rate 5.9% among 310,000
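Cell-based growth assay: transgenic P. falciparum expressing firefly luciferase, cultured in red cells within RPMI 1640 containing 0.5% w/v Albumax, 24 mM bicarbonate and gentamycin. A drop in luciferase activity indicates inhibition.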
Cycloheximide cs: affects cycloheximide protein synthesis inhibition readout, counter-screen; cell reporter, cycloheximide protein synthesis inhibition counterscreen; hit rate 12% among 300,000; max response, %; AID 2314; in the data active = max response mostly above about 13%, no sharp cut-off; inactive = mostly below about 14%; note: read at 38.3 µM for the half of the compounds with a filed dose
NS1 function inh: blocks influenza NS1 protein function; Potency, µM (highest dose often 46.1 µM); hit rate 0.4% among 270,000; AID 2326; calls by dose curve; note: actives are rising curves; nearly all actives have a fitted effect of over 50% in size
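A cell-based growth assay was used: compounds that relieve NS1-induced slow growth of budding yeast raise OD600. Assay medium was yeast nitrogen base with ammonium sulphate and -URA supplement, pH 6.0, with 2% galactose.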
Pf growth 96h: P. falciparum growth inhibition at 96 hour, primary screen for plastid delayed-death inhibitors; Potency, µM (titrated, usually from 28.7 µM), hits mostly inhibitors; P. falciparum luciferase reporter growth, 96 h; AID 504834; hit rate 6.9% among 320,000
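Readout is luminescence from an integrated firefly luciferase in P. falciparum. Red cells, 2% hematocrit and 0.05% parasitemia final, were cultured with compound through two parasite generations (96 hours) at 37 C, 5% CO2.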
FBPA Giardia inh: Giardia lamblia aldolase inhibition; Potency, µM (series often up to 59.6 µM), actives largely listed as inhibitors; hit rate 0.71% among 290,000; purified Giardia FBPA; AID 2451; A8B2U2; note: nearly all actives have a fitted effect of over 55% in size
Target sequence (A8B2U2 whole entry, looked up): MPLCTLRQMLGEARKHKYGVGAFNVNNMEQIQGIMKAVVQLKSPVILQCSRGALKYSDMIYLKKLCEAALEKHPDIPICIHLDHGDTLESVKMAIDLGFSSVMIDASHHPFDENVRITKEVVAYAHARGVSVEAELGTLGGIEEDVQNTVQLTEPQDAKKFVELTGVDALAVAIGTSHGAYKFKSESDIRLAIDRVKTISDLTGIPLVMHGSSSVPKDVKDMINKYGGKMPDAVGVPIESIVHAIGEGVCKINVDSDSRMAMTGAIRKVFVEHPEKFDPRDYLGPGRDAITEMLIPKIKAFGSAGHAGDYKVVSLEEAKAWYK
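40 nM FBPA preincubated 10 min at RT with compound (up to 57.5 uM final), then substrate plus GAPDH/TPI/NAD/arsenate coupling and diaphorase/resazurin added. Fluorescence read after 20 min at RT, 525/598 nm.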
Large screens that a line does not name were inactive. Unless noted, calls come from the whole dose curve; as a rule, active = well fitted curve in the direction sought with a large enough effect; inconclusive = small, poorly fitted or top-dose-only effect, or another doubt; inactive = no such curve, though single readings can be large; an effect the other way counts as inactive or inconclusive.

CCCC(=O)N(Cc1cc2ccccc2[nH]c1=O)c1ccccc1OC	none (no result: Pf growth 48h, Pf growth 96h)
CSc1ccccc1NC(=O)CN(C)Cc1cc(=O)n2ccsc2n1	none (no result: NS1 function inh)
CC(C)Cc1nnc(NC(=O)c2ccc(S(=O)(=O)N3CCCC3)cc2)s1	none (no result: Shiga toxin inh, Cycloheximide cs, NS1 function inh, FBPA Giardia inh)
O=C(Nc1cccc(C(F)(F)F)c1)c1c(O)c2ccccc2[nH]c1=O	Pf growth 96h 15µM
O=C(Nc1ccc(N2CCOCC2)cc1)c1cccnc1	Shiga toxin inh 38, Cycloheximide cs 28, Pf growth 96h inconclusive
O=C(CN1CCN(c2ccccn2)CC1)Nc1ccc2ccccc2c1	Shiga toxin inh 60, Cycloheximide cs 45
CCc1ccc(NC(=O)c2cccc(NC3=NC4CS(=O)(=O)CC4S3)c2)cc1 (centres undefined)	FBPA Giardia inh inconclusive
Cc1ccc(C(=O)N/C(=C\c2ccccc2)C(=O)OCc2ccccc2)cc1	Shiga toxin inh 71, Cycloheximide cs 45
Oc1oc(-c2ccco2)nc1C=Nc1cccc(Cl)c1	none
C/C(=N\NC(=O)c1c(Cl)cnn1C)c1cccc(NC(=O)c2ccc(C)cc2)c1	Shiga toxin inh 109.1, Cycloheximide cs 20.8 (no result: FBPA Giardia inh)
CCCn1c(C(C)Nc2nc(-c3ccc(Cl)c([N+](=O)[O-])c3)cs2)nc2ccccc21 (centres undefined)	Pf growth 48h 13µM, Pf growth 96h 5.9µM, FBPA Giardia inh inconclusive
COc1ccc(Cl)cc1NC(=O)C1(c2cccs2)CCOCC1	Pf growth 96h inconclusive (no result: NS1 function inh)
CCOC(=O)c1ccccc1NC1c2ccccc2C(=O)N1c1ccc(C)cn1 (centres undefined)	Cycloheximide cs 21
Fc1ccccc1-c1nc2ccccc2[nH]1	Shiga toxin inh 111, Cycloheximide cs 39, Pf growth 96h 13µM
CCc1ccc(OCCCCCn2ccnc2)cc1	Pf growth 48h inconclusive, FBPA Giardia inh inconclusive
CCOC(=O)C1=C(c2ccccc2)c2cc(OC)ccc2OC1C(=O)OCC (centres undefined)	none (no result: Pf growth 48h, NS1 function inh, Pf growth 96h)
CCn1c(SCC(=O)Nc2ccc3c(c2)OCCO3)nnc1C1CC1	none
CC(=O)N1CCC(=NNc2ccnc3cc(Cl)ccc23)CC1	Pf growth 48h 1.9µM, Pf growth 96h 2.6µM (no result: NS1 function inh)
Cc1ccc(S(=O)(=O)N(CC(=O)NCc2ccncc2)C2CCCCC2)cc1	Pf growth 48h inconclusive, Pf growth 96h 8.3µM
Cc1cccc(Nc2ncnc3c2cnn3Cc2ccccc2)c1	Pf growth 48h inconclusive, Pf growth 96h inconclusive
CN(C)c1ccc(/C=N/NC(=S)NCc2ccco2)cc1	Shiga toxin inh 23
CCC1Oc2ccccc2N(CC(=O)NCCC2=CCCCC2)C1=O (centres undefined)	Pf growth 48h inconclusive, Pf growth 96h inconclusive
Cc1c(NC(=O)C(C)OC(=O)c2ncc(Cl)c(Cl)c2Cl)c(=O)n(-c2ccccc2)n1C (centres undefined)	Pf growth 48h inconclusive (no result: Shiga toxin inh, Cycloheximide cs, NS1 function inh, FBPA Giardia inh)
CCC(NC(=O)c1cc(COc2ccc(F)cc2Cl)on1)c1ccncc1 (centres undefined)	Cycloheximide cs 6.4
COCCN(CCOC)c1nc(C)nc2c1nc(-c1ccccc1)n2CCN1CCOCC1	none (no result: Shiga toxin inh, Pf growth 48h, Cycloheximide cs, NS1 function inh, Pf growth 96h)
COc1cc(OC)c(NC(=O)CCCNC(=O)Cn2cnc3sc(C)c(C)c3c2=O)cc1Cl	none
CCc1cccc(NC(=O)CCCn2nc(CC)n3c(cc4occc43)c2=O)c1	Pf growth 48h inconclusive, Pf growth 96h 12µM
COc1ccc(OCCC(=O)N2CCN(C)CC2)cc1	Pf growth 96h inconclusive
COc1ccc(NC2=CC(c3cccc(OC)c3)N(c3ccc(OC)cc3)C2=O)cc1 (centres undefined)	Pf growth 48h inconclusive
CN(C(=O)COC(=O)CCC(=O)c1ccccc1)c1c(N)n(Cc2ccccc2)c(=O)[nH]c1=O	none (no result: Shiga toxin inh, Cycloheximide cs, NS1 function inh, FBPA Giardia inh)
N/C(=N\OC(=O)CCCc1ccccc1)c1ccccc1Cl	Cycloheximide cs 33 (no result: FBPA Giardia inh)
COc1ccc(NC(=O)C(NC(=O)c2ccc(=O)[nH]c2)c2ccc(OC)cc2)cc1 (centres undefined)	none
COc1cccc(NC(=S)Nc2cccc3ccccc23)c1	Shiga toxin inh 109.8, Cycloheximide cs 84.6, NS1 function inh inconclusive, FBPA Giardia inh inconclusive
Cc1ccc(NC(=O)N2CCCC2C(=O)Nc2c(C)cc(C)cc2C)cc1 (centres undefined)	none (no result: FBPA Giardia inh)
O=C(/C=C/c1ccc2c(c1)OCO2)c1cccnc1	Cycloheximide cs 22.4
N#Cc1ccccc1NC(=O)CN1CCOCC1	Pf growth 96h 12µM
COc1ccc(NC2c3ccccc3C(=O)N2c2ccccn2)cc1 (centres undefined)	Shiga toxin inh 45, Pf growth 48h inconclusive, Cycloheximide cs 20, Pf growth 96h 12µM, FBPA Giardia inh inconclusive
COc1ccc(Cl)cc1NC(=O)Nc1ccccc1C(N)=O	none (no result: NS1 function inh)
C[C@@]1(C(=O)O)CCC[C@@H]1C(=O)O	none (no result: Shiga toxin inh, Pf growth 48h, Cycloheximide cs, Pf growth 96h, FBPA Giardia inh)
CS(=O)(=O)Nc1ccc(OCc2ccccc2)cc1	Cycloheximide cs 18.6 (no result: Pf growth 48h)
COc1ccc(N2CCC(CNC(=S)Nc3cc(C)ccc3C)C2)cc1 (centres undefined)	Pf growth 48h inconclusive, Pf growth 96h inconclusive
Nc1c(C(=O)O)sc2nc3c(cc12)CCCC3	none
O=C(Nc1ccc(Cl)c(Cl)c1)OCc1cncs1	Shiga toxin inh 42.2, Cycloheximide cs 38.9 (no result: Pf growth 48h)
N#CCc1nc2c3c4c(sc3ncn2n1)CCCC4	Pf growth 96h 10µM (no result: Pf growth 48h)
CN1CCN(c2ccc(NC(=O)c3ccc(-c4ccc(Cl)cc4)o3)cc2)CC1	Pf growth 48h 2.94µM, Pf growth 96h inconclusive
COc1ncnc2c1NC1=C(S2)C(=NCCC(=O)O)CC(C)(C)C1	FBPA Giardia inh inconclusive
CC(=O)N1CCc2cc(S(=O)(=O)CCC(=O)NCc3ccc(F)cc3)ccc21	none (no result: FBPA Giardia inh)
COc1ccc2[nH]cc(C(=O)CN3CC(C)CC(C)C3)c2c1 (centres undefined)	none
CC1CCCC(C)N1C(=O)CSc1nnc(C2CCCCC2)o1 (centres undefined)	Shiga toxin inh 92.5, Cycloheximide cs 46.0 (no result: Pf growth 96h)
Cc1cc(N2CCN(C)CC2)nc(-c2ccccc2O)n1	Pf growth 48h inconclusive, Pf growth 96h inconclusive
CC1CCCCN1CCNC(=O)c1ccc2c(c1)N(Cc1ccccc1F)C(=O)c1ccccc1S2=O (centres undefined)	Pf growth 48h inconclusive, Pf growth 96h 5.9µM
COC(C(=O)N/N=C(\C)CC(=O)Nc1ccc(N(C)C)cc1)c1ccccc1 (centres undefined)	none
CCOC(=O)c1sc(N)nc1-c1ccccc1	none
Cc1ccc(C(=O)N/C(=C\c2cccs2)C(=O)NCCCN2CCOCC2)cc1	none
O=C(CSc1nnc(NC(=O)c2ccccc2F)s1)NC1CCCC1	Shiga toxin inh 65, Pf growth 48h inconclusive, Cycloheximide cs 27, NS1 function inh inconclusive
CCc1ccccc1N1CC23C=CC(O2)C(C(=O)OCC(C)C)C3C1=O (centres undefined)	Pf growth 96h 3.7µM (no result: Pf growth 48h)
